# Measured values from PubChem BioAssay AID720517 (National Center for Advancing Translational Sciences (NCATS), 2013).
# Results filed as inconclusive are left out. Unmarked numbers belong to inactive results. Calls come from the whole dose curve; as a rule, active = well fitted activation curve with a large enough effect; inconclusive = small, poorly fitted or top-dose-only effect; inactive = flat fitted curve, though single readings scatter.
# Assay: qHTS for Inhibitors of Cell Surface uPA Generation: FP59 Counterscreen for Cherry-picked Compounds; note: 0% is about no effect
# Conditions: FP59 anthrax toxin cytotoxicity counterscreen, cells; series mostly up to 115 µM; activity (protection from FP59): at the top concentration
row,SMILES,activity (protection from FP59) [%]
1,CN(CCO)c1ccc(C(C(=O)c2ccccc2)c2ccc(N(C)CCO)cc2)cc1,0.252
2,NC(=O)CC(NC(=O)Cc1cccc2ccccc12)c1ccc(N2CCN(c3ccc(F)cc3)CC2)c([N+](=O)[O-])c1 (configuration not stated),-1.4
3,COc1ccc2nc(SC(C)C(=O)NC3(C#N)CCCCC3)[nH]c2c1 (configuration not stated),-1.27
4,CCCCn1c(C2CCCCC2)nc2cc3[nH]c(=O)c(C(C)C)nc3cc21,-1.59
5,CCCS(=O)(=O)c1ccc(COC(=O)Cc2ccc([N+](=O)[O-])cc2)cc1,-0.901
6,COc1cc(CN2CCNC(=O)C2CC(=O)NCCCC2CCCC2)cc(OC)c1 (configuration not stated),-1.23
7,O=C(Nc1ccc(NC(=O)c2ccco2)c(Cl)c1)c1ccccc1,-1.41
8,CCc1ccc(OCC(=O)N(Cc2cccs2)C2CCS(=O)(=O)C2)cc1 (configuration not stated),-1.29
9,Cn1c(=O)c(=O)n(C)c2cc(S(=O)(=O)CCC(=O)Nc3ccc(F)cc3)ccc21,-1.37
10,Cc1cc(=O)[nH]c2c(C)cc(S(=O)(=O)Nc3ccc(O)cc3)cc12,1.18
11,O=C(O)CSc1nnc(COc2ccccc2)n1-c1ccccc1,-1.31
12,O=C(Nc1ccnn1C1CCN(CCCC2CCCC2)CC1)c1ccccc1,-1.38
13,CCOC(=O)c1ccccc1N=Cc1c(O)c2ccccc2oc1=O,-1.49
14,CCOc1ccc(C(=O)NCCO)cc1,-1.17
15,CC(C)(C)NC(=O)C(c1cccs1)N(C(=O)c1csnn1)c1ccccc1F (configuration not stated),-1.19
16,Cn1c(=O)n(CC(=O)O)c(=O)c2c1nc1n2CCCN1CCc1ccccc1,-1.33
17,Cc1ccc(NC(=O)CC2OC(=O)c3ccccc32)cc1S(=O)(=O)N1CCOCC1 (configuration not stated),-1.31
